High-throughput results (PubChem)
The list is not random: actives were taken first. Their share in the collection is about 1.6%.
KCNQ2 pot: potentiators of rat KCNQ2 potassium channel | CHO-K1 KCNQ2, FluxOR thallium flux fluorescence; hits give high values | AID 2239, 2010 | 310,000 compounds, 0.54% hits | B-score at 10 µM;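 active = fluorescence ratio B-score at least 3 SD of library B-scores, with initial fluorescence B-score within 3 of them, cut at about 5.3 in these data; same plate scores as AID 2156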;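 note: B-score of peak minus minimum over baseline fluorescence ratio after K+ and Tl+ stimulus; positive B-score means potentiation of KCNQ2 with more thallium influx and brighter signal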
Target sequence (O88943 whole entry, looked up): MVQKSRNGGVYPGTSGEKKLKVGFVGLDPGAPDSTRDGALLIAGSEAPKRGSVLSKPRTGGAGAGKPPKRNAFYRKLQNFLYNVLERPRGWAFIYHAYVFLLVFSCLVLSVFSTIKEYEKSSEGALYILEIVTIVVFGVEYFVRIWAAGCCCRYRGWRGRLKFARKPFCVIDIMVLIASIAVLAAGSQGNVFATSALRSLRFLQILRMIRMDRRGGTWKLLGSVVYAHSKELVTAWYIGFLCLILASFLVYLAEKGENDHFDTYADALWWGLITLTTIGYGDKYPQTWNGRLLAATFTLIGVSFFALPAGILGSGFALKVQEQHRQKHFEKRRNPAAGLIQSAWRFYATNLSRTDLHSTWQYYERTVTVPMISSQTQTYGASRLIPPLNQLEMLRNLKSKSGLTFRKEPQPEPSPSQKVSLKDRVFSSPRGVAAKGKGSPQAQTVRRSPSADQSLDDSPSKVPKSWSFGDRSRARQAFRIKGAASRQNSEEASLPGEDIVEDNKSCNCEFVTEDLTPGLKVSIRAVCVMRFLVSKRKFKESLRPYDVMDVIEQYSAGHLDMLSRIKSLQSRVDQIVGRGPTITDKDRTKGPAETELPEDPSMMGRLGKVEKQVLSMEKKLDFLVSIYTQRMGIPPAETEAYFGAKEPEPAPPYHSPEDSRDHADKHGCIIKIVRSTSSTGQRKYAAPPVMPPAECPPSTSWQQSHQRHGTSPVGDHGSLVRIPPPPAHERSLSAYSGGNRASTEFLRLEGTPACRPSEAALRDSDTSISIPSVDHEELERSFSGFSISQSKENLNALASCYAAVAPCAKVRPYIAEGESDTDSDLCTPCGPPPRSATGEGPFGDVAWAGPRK
KCNQ2 inh: rat KCNQ2 potassium channel inhibitors, primary screen, cell-based, CHO-K1, FluxOR thallium flux, B-score; 310,000 compounds, 1.1% hits; Potassium voltage-gated channel subfamily KQT member 2 (Rattus norvegicus), O88943; B-score at 10 µM; AID 2156, 2009; 20 min; hits give low values;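 active = fluorescence ratio B-score at most minus 3 library SDs, with starting brightness B-score within 2 library SDs, cut at about -5.5 in these data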
An asterisk follows results filed as active; i = inactive; / = no result given.

SMILES | KCNQ2 pot | KCNQ2 inh
O=c1c(C=NCCN2CCNCC2)c(-c2ccccc2)[nH]n1-c1ccc([N+](=O)[O-])cc1 | -7 | -7*
COCCN1CCN(Cc2nc(Cc3ccc(OC)c(OC)c3)no2)CC1 | 1.3 | i
O=C(CCN1CCc2ccccc21)c1ccc2c(c1)OCCO2 | 0.36 | i
CN(C)c1ccc(C2OC(=O)C(C)(C)C(=O)C2(C)C)cc1 (stereo not given) | / | i
COc1ccc(C2/C(=C(/O)c3ccccc3)C(=O)C(=O)N2C)cc1OC (stereo not given) | 0.81 | i
COc1ccc(NC(=O)N(C2CCCCC2)C(C)c2ccco2)c(OC)c1 (stereo not given) | -8.2 | -8.2*
CNC(=O)NNC(=O)c1nc(-c2ccccc2)c(C)o1 | 2.3 | i
O=C(COC(=O)C1C2CC3OC(=O)C1C3C2)Nc1ccc(Cl)cc1 (stereo not given) | 5 | i
CC1CCC(NC(=O)C(Cc2ccccc2)n2cccc2)CC1 (stereo not given) | -5.8 | -5.8*
Cc1ccc(NCc2nc3ccccc3n2C)c(C)c1 | -6.6 | -6.6*
O=C1CC(C(=O)N2CCc3ccccc32)CN1c1ccc(F)cc1 (stereo not given) | / | i
O=C(Nc1ccc(F)cc1)C(NC1CCCCC1)c1ccccc1 (stereo not given) | -6 | -6*
CCCn1cnc2cc(NC(=O)c3cccs3)ccc21 | / | i
COc1ccccc1C(=O)N/C(=C\c1cn(S(=O)(=O)N(C)C)c2ccccc12)C(=O)N1CCCC1 | 0.46 | i
CCCn1c(N)c(C(=O)CN2CCc3ccccc3C2)c(=O)n(C)c1=O | / | i
CC(C)(CO)Nc1nc(Cl)nc(NC2CCCCC2)n1 | 0.11 | i
O=C(OCC#CCSc1nnc(-c2cccc3ccccc23)o1)c1cccs1 | -5.8 | -5.8*
CC(C)c1ccc(OCC(=O)N(c2ccccn2)C2CCCCC2)cc1 | / | i
CN(C(=O)COC(=O)CCc1c[nH]c2ccccc12)C(c1ccccc1)c1ccccc1 | -5.9 | -5.9*
COc1ccc(C2NC(C(=O)O)Cc3c2[nH]c2ccccc32)cc1CN1CCN(c2ccc(F)cc2)CC1 (stereo not given) | -5.7 | -5.7*
O=C(COc1ccc(-c2nnc(N3CCCCC3)c3ccccc23)cc1)N1CCCCC1 | / | i
COc1ccccc1CNC(=O)C1(c2ccc(Cl)cc2)CC1 | -5.7 | -5.7*
O=C(O)C(Cc1ccccc1)N1C(=O)c2ccccc2C1=O (stereo not given) | 1.3 | i
N=c1c2c(-c3ccccc3)c(-c3ccccc3)n(Cc3ccco3)c2ncn1CCCN1CCOCC1 | / | i
CCOc1ccc(S(=O)(=O)N(CC(=O)NN=C2CCN(C)CC2)c2ccc(C)cc2)cc1 | / | i
SMILES | KCNQ2 pot | KCNQ2 inh
COc1ccc(NS(=O)(=O)c2cccc(C(=O)NCCCn3ccnc3)c2)cc1 | 0.19 | i
CC(C)(C)c1cc(Cl)ccc1OCCn1ccnc1 | 0.35 | i
CC(=O)c1cccc(NC(=O)N2C3CCC2CC(NC(=O)C2CC2)C3)c1 (stereo not given) | / | i
O=C(O)CCc1ccc(-c2ccc(Cl)cc2)n1NC(=O)c1ccc(O)cc1 | 0.41 | i
CCOC(=O)C1C(=O)NC(c2ccccc2)=NC1c1ccc(Br)cc1 (stereo not given) | 0.4 | i
Cc1ccc(C)c(N2CCN(C(=O)c3ccc(CS(=O)(=O)c4ccccc4C)o3)CC2)c1 | -6.5 | -6.5*
O=C(CC1C(=O)NCCN1Cc1ccccc1)NCCCOc1cccnc1 (stereo not given) | / | i
CC(NC(=O)CCCCCN1C(=O)c2ccccc2C1=O)c1ccc2c(c1)CCCC2 (stereo not given) | 4.2 | i
CN(C)S(=O)(=O)c1ccc(C(=O)NCc2nnc(SCC(=O)N3CCCC3)o2)cc1 | 0.01 | i
COC(=O)c1cc(=O)n(Cc2ccco2)c(=Nc2ccc(F)cc2)s1 | -6 | -6*
Cn1c(SCCC#N)nnc1-c1ccc(F)cc1 | 0.45 | i
COc1ccc(Cl)cc1NC(=O)CN(C)C(=O)c1cn(-c2ccccc2)nc1-c1cccnc1 | / | i
Cc1ccc(S(=O)(=O)NC(=S)NC2CCCCC2)cc1 | 4.1 | i
Cc1ccc(Sc2c(C=O)c3ccccc3n2C)cc1 | 0.1 | i
O=C(Nc1cc([N+](=O)[O-])ccc1C(=O)NCCN1CCOCC1)c1ccccc1 | 2.3 | i
Cn1c(CNC(=O)c2ccccc2F)nnc1SCC(=O)c1ccccc1 | / | i
CCCCN(C)C(=O)c1oc2ccc(S(=O)(=O)N3CCCCCC3)cc2c1C | -5.6 | -5.6*
C=CCN(CC=C)C(=S)NC(=O)c1ccc([N+](=O)[O-])cc1 | 7.2* | i
Cc1cccc(C(=O)NC(=S)N2CCc3ccccc3C2)c1 | 8.4* | i
Cc1ccccc1C(=O)NC1CCN(CC(=O)Nc2ccccc2Cl)CC1 | 1.5 | i
COc1ccc(-n2cc(-c3ccccc3)c3c(NN4CCOCC4)ncnc32)cc1 | -5.6 | -5.6*
